High-throughput results: PubChem, National Center for Advancing Translational Sciences (NCATS)
Compounds with a hit are over-represented: about 10% of the library has one in this group of screens.
HEK cytotox = cytotoxic compounds in HEK 293 cells. 6.6% of 94,000 active. Potency, µM (titrated, usually from 115 µM), usual class: inhibitors. HEK 293 viability, ATP luminescence (CellTiter-Glo), 48-72 h; further: nearly all actives have a fitted effect of over 60% in size
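HEK 293 seeded at 250 cells/well receive compound via pintool. After 48 or 72 hr at 37 degree Celsius, 5% CO2 and 95% humidity, CellTiter-Glo is dispensed and luminescence read following 10 min at room temperature.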
3T3 cytotox = NIH 3T3 cell cytotoxicity | 4.3% of 94,000 active | Potency, µM (series often up to 96.7 µM), actives largely listed as inhibitors | NIH 3T3 viability, CellTiter-Glo ATP luminescence, 48-72 h; further: nearly all actives have a fitted effect of over 55% in size
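Cells were seeded at 400 per well, treated with pin-transferred compound, and kept 48 or 72 hr at 37 °C before CellTiter-Glo addition and luminescence imaging of cellular ATP.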
Luciferase inh = Photinus pyralis luciferase inhibition; 2.5% of 76,000 active; Potency, µM (series often up to 115 µM), hits mostly inhibitors; P08659; purified P. pyralis luciferase, luminescence, biochemical; further: nearly all actives have a fitted effect of over 65% in size
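Cell-free enzyme assay, 10nM P. pyralis luciferase, luciferin and ATP each at 10uM. Inhibition profiled over a 6-point titration, read as luminescence.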
hNpr1 antagonist = antagonists of human natriuretic peptide receptor Npr1 | AID 1347048 | HEK293 hNpr1 GloSensor cGMP, ANP-stimulated luminescence | P16066 | Potency, µM (doses to about 46.3 µM), most hits filed as inhibitors | 1.6% of 76,000 active; calls by dose curve; further: nearly all actives have a fitted effect of over 60% in size
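Compound pre-incubated 30 min at room temperature on GloSensor-loaded HEK293 cells stably carrying hNpr1 and the pGS-40F cGMP biosensor. Stimulation uses hNppA at 0.1 nM final; luminescence is taken at baseline and 20 min post-agonist.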
GPT2 inh = blocks human glutamate pyruvate transaminase 2. Potency, µM (series often up to 57.7 µM), usual class: inhibitors. AID 1671188. Recombinant GPT2, coupled pyruvate oxidase/HRP Amplex Red fluorescence. Q8TD30. 0.25% of 100,000 active; further: nearly all actives have a fitted effect of over 60% in size
Target sequence (Q8TD30 whole entry, looked up): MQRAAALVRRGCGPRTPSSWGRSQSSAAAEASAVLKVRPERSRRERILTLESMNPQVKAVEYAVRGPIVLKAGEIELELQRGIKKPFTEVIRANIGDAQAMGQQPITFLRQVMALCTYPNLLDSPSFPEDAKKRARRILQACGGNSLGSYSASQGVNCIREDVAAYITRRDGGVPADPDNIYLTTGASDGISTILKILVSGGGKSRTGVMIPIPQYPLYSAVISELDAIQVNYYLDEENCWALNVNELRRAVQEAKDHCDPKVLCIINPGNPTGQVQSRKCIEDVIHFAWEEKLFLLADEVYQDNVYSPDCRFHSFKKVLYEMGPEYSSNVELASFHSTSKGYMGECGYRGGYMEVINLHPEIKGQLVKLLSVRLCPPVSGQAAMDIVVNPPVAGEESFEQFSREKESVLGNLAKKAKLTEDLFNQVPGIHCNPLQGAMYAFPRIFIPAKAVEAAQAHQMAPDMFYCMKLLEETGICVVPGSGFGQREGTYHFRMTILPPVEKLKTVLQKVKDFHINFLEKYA
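Fluorescence of coupled pyruvate oxidase/HRP/Amplex Red system (50uM Amplex, 30 min, dark) reports pyruvate formed by GPT2. Enzyme reaction: 10ng/uL GPT2, 2mM L-alanine, 250uM a-KG, 30 min room temperature, pH 7.5; 50uM AOA control.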
GPT2 conf = human alanine aminotransferase 2 inhibition, confirmatory; Potency, µM, most hits filed as inhibitors; 90% of 95 active; GPT2 enzyme, coupled Amplex Red pyruvate fluorescence; shares compounds with GPT2 inh
Each line names hits and unclear results; the compound was inactive in the other large screens (follow-up assays come after a bar, where shown); ! = repeats disagree. Unless noted, the call rests on the fitted dose curve; in most records, active means well fitted curve in the direction sought with a large enough effect; inconclusive means small, poorly fitted or top-dose-only effect, or another doubt; inactive means no such curve, though single readings can be large; an effect the other way counts as inactive or inconclusive.

CC1=C[C@@H](CNC(=O)c2ccc(C#N)cc2)[C@H](C(C)C)C[C@H]1CC(=O)N1CCCC1	HEK cytotox inconclusive
CNC(=O)c1ccn2nccc2c1	GPT2 inh inconclusive
CN(C)c1ccc2c(c1)CN(C(=O)c1cnn(C)c1)CCO2	GPT2 inh 1µM (no result: Luciferase inh, hNpr1 antagonist) | GPT2 conf 0.69
COc1ccccc1N1CCN(C2CCCN(Cc3nc(C(N)=O)no3)C2)CC1 (stereo unspecified)	none
COc1cc(N2CCC(O)CC2)ccc1Nc1cc(Nc2ccccc2S(=O)(=O)C(C)C)c2cc[nH]c2n1	GPT2 inh 3.4µM! (no result: HEK cytotox, 3T3 cytotox, Luciferase inh, hNpr1 antagonist) | GPT2 conf 3.4
NS(=O)(=O)OC[C@@H]1C[C@@H](n2ccc3c(N[C@H]4CCc5ccccc54)ncnc32)C[C@H]1O	none (no result: HEK cytotox, 3T3 cytotox, Luciferase inh, hNpr1 antagonist)
COc1cc(N2CCC(C(N)=O)CC2)ccc1Nc1nc(N)c(Cl)c(Nc2ccccc2S(=O)(=O)C(C)C)n1	GPT2 inh 1.37µM (no result: HEK cytotox, 3T3 cytotox, Luciferase inh, hNpr1 antagonist) | GPT2 conf 3.85
CN(Cc1ccc(F)cc1)C(=O)Cc1ccc(F)cc1	HEK cytotox inconclusive, 3T3 cytotox inconclusive
CC1C(=O)CC2C3CCC(C(=O)O)C12CC3(C)CO (stereo unspecified)	none (no result: HEK cytotox, 3T3 cytotox, Luciferase inh, hNpr1 antagonist)
C[C@@H]1CN(C(=O)c2cc(N3CCOCC3)cc3c2OCCN3C)C[C@H](C)O1	none (no result: HEK cytotox, 3T3 cytotox, Luciferase inh, hNpr1 antagonist, GPT2 inh) | GPT2 conf 4.44
COc1cc(NC(=O)C2CCc3ncc(-c4ccsc4)n3C2)cc(OC)c1 (stereo unspecified)	HEK cytotox inconclusive, 3T3 cytotox inconclusive
O=C(NCc1ccccc1)C1CCCN1Cc1ccc(-c2cncnc2)cc1 (stereo unspecified)	HEK cytotox inconclusive (no result: Luciferase inh, hNpr1 antagonist)
CNC(=O)N1CCC(n2c(C)cnc2-c2ccccc2)CC1	none
O=C1c2cnc(-c3ccccc3C(F)(F)F)nc2OCCN1Cc1ccccc1	HEK cytotox inconclusive
CCOCCCNC(=O)C1CCCN1Cc1ccc(-c2cncnc2)cc1 (stereo unspecified)	none (no result: Luciferase inh, hNpr1 antagonist)
COc1ccc(NC2CCCN(CC(=O)Nc3ccc(C)cn3)C2)cc1 (stereo unspecified)	hNpr1 antagonist inconclusive, GPT2 inh inconclusive | GPT2 conf 5.44
CCN(CC)c1ccc(NC(=O)CCn2ccn3nc4c(c3c2=O)CCCC4)c(C)c1	HEK cytotox inconclusive, 3T3 cytotox 40µM, GPT2 inh inconclusive | GPT2 conf 1.7
